The list is not random: actives were taken first. Their share in the collection is about 1.5%.
HGIII-sPLA2 inh – Blocks human group III sPLA2 activity; Q9NZ20; hit rate 0.56% among 370,000; inhibition, % at 12.2 µM; QFRET BODIPY PC-A2 liposome hydrolysis, fluorescence;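 active means inhibition above mean plus 3 SD of compounds lying within the high and low control bounds, cut at about 19% in these data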
AI-2 QS modul – Vibrio harveyi AI-2 quorum sensing modulation | Vibrio harveyi JMH597 AI-2 luminescence/OD600 ratio, 9 h; active compounds read low; strain lacks LuxN and CqsS sensors; 0 = neutral-control median | activity change, % at 7.5 µM | hit rate 0.4% among 300,000 | AID 2094; in the data active means activity change below about -75%, passing the limit was not always enough;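 further: luminescence divided by OD600 gain over 9 h not by final OD600 alone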
ARNT-TACC3 inh – disrupts binding between human ARNT and TACC3; Q9Y6A5; AlphaScreen His-ARNT PAS-B/GST-TACC3 binding, luminescence; TACC3 fragment carries E629A point mutation; hit rate 0.66% among 390,000; inhibition, % at 9.99 µM;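 active means mean inhibition of replicates at least 50% and at least half of replicates each reaching 50%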
Rin1-Abl PPI inh – blocks binding of human Rin1 to Abl; P00519+Q13671; TR-FRET Rin1/Abl binding, biochemical; inhibition, % at 7.35 µM; hit rate 0.4% among 360,000; AID 588664; in the data active means inhibition above about 5%, passing the limit was not always enough
Numbers stand for hits.

How did O=c1[nH]cnc(CN2CCCCC2)c1O do in these assays?
HGIII-sPLA2 inh: inactive; ARNT-TACC3 inh: inactive; Rin1-Abl PPI inh: inactive

What do the screens show for `O=c1ccc2cc3c([nH]c4ccc(Br)cc43)oc-2c1O`?
HGIII-sPLA2 inh: 42.7; AI-2 QS modul: inactive; ARNT-TACC3 inh: inactive; Rin1-Abl PPI inh: 37.4

What do the screens show for `O=C(NCc1ccccn1)c1ccc(-c2ccccc2)cc1`?
HGIII-sPLA2 inh: inactive; AI-2 QS modul: inactive; ARNT-TACC3 inh: inactive; Rin1-Abl PPI inh: inactive

Results for O=c1cc2oc3cc(O)c(O)cc3c(-c3ccccc3[N+](=O)[O-])c-2cc1O ?
HGIII-sPLA2 inh: inactive; AI-2 QS modul: inactive; ARNT-TACC3 inh: inactive; Rin1-Abl PPI inh: 65

What do the screens show for `C[C@@H]1CN([C@@H](C)CO)C(=O)c2cc(NC(=O)Nc3ccc(C(F)(F)F)cc3)ccc2O[C@@H]1CN(C)C`?
ARNT-TACC3 inh: inactive

What do the screens show for `Brc1cccc(OCCSc2ncccn2)c1`?
HGIII-sPLA2 inh: inactive; AI-2 QS modul: -82; ARNT-TACC3 inh: inactive; Rin1-Abl PPI inh: inactive

What do the screens show for `Cc1ncc(CO)c(CNc2ccc(Oc3ccccc3)cc2)c1O`?
HGIII-sPLA2 inh: inactive; AI-2 QS modul: -87; ARNT-TACC3 inh: inactive; Rin1-Abl PPI inh: inactive

How did Nc1[nH]n(-c2ccccc2)c(=O)c1N=Nc1ccccc1[N+](=O)[O-] do in these assays?
HGIII-sPLA2 inh: inactive; AI-2 QS modul: inactive; ARNT-TACC3 inh: inactive; Rin1-Abl PPI inh: inactive

How did O=C(COc1ccccc1)Nc1nnc(-c2ccccc2Cl)o1 do in these assays?
HGIII-sPLA2 inh: inactive; AI-2 QS modul: -79.0; ARNT-TACC3 inh: inactive; Rin1-Abl PPI inh: inactive

How did c1ccc(CSc2nnc(-c3c[nH]c4ccccc34)o2)cc1 do in these assays?
HGIII-sPLA2 inh: inactive; AI-2 QS modul: -81.9; ARNT-TACC3 inh: inactive; Rin1-Abl PPI inh: inactive

What do the screens show for `CC(C)NC(=O)N(C)C[C@@H]1OCCCC[C@@H](C)Oc2ccc(NS(=O)(=O)c3ccccc3)cc2C(=O)N([C@@H](C)CO)C[C@@H]1C`?
ARNT-TACC3 inh: inactive

Results for O=C(Cn1cc2c(n1)CCCC2)N1CCOCC1 ?
HGIII-sPLA2 inh: inactive; AI-2 QS modul: inactive; Rin1-Abl PPI inh: inactive

Results for Cc1ccc(C(=O)N/N=C/c2ccc(-c3ccccc3[N+](=O)[O-])o2)cn1 ?
HGIII-sPLA2 inh: inactive; AI-2 QS modul: inactive; ARNT-TACC3 inh: 27; Rin1-Abl PPI inh: inactive

What do the screens show for `COc1cc(C(=O)N/N=C/c2ccccn2)cc(OC)c1OC`?
HGIII-sPLA2 inh: inactive; AI-2 QS modul: inactive; ARNT-TACC3 inh: 48; Rin1-Abl PPI inh: inactive

How did CC(C)c1ccc(NC(=O)COc2ccccn2)cc1 do in these assays?
HGIII-sPLA2 inh: inactive; AI-2 QS modul: -83; ARNT-TACC3 inh: inactive; Rin1-Abl PPI inh: inactive

How did Cc1ncc(CO)c(/C=N/NC(=O)c2cc(O)c(O)c(O)c2)c1O do in these assays?
AI-2 QS modul: inactive

How did O=C1CC(c2ccccc2)=NN1c1ccccc1 do in these assays?
HGIII-sPLA2 inh: inactive; Rin1-Abl PPI inh: inactive

Results for COCC(=O)Nc1ccc2c(c1)OC[C@H](C)N(CC1CCCCC1)C[C@H](C)[C@H](OC)CN(C)C2=O ?
ARNT-TACC3 inh: inactive

How did Nc1nc(Nc2ccccc2)nc2ccccc12 do in these assays?
HGIII-sPLA2 inh: inactive; AI-2 QS modul: inactive; ARNT-TACC3 inh: inactive; Rin1-Abl PPI inh: inactive

Results for Cc1ccc2c(c1C)NC(C(=O)O)C1CC=CC21 (stereo not drawn) ?
AI-2 QS modul: inactive; ARNT-TACC3 inh: inactive; Rin1-Abl PPI inh: inactive

What do the screens show for `COc1ccc(Cc2nnc3sc(SCC(=O)Nc4ccccc4)nn3c2=O)cc1OC`?
HGIII-sPLA2 inh: inactive; AI-2 QS modul: inactive; ARNT-TACC3 inh: 63; Rin1-Abl PPI inh: inactive

What do the screens show for `C[C@H](CO)N1C[C@H](C)[C@H](CN(C)S(=O)(=O)c2ccc(C#N)cc2)Oc2ncc(-c3ccc(F)cc3)cc2C1=O`?
ARNT-TACC3 inh: inactive

What do the screens show for `CCOCCc1nnc(NC(=O)CN2C(=O)c3ccccc3C2=O)s1`?
HGIII-sPLA2 inh: inactive; AI-2 QS modul: -89; ARNT-TACC3 inh: inactive; Rin1-Abl PPI inh: inactive

How did Cc1c(NC(=S)N/N=C/c2ccc([N+](=O)[O-])cc2O)c(=O)n(-c2ccccc2)n1C do in these assays?
HGIII-sPLA2 inh: inactive; AI-2 QS modul: inactive; ARNT-TACC3 inh: 61; Rin1-Abl PPI inh: inactive

What do the screens show for `CC(=O)NC(c1cccs1)c1cc(Cl)c2ccccc2c1O` (stereo not drawn)?
HGIII-sPLA2 inh: inactive; ARNT-TACC3 inh: inactive; Rin1-Abl PPI inh: inactive

How did C/C(=N\Nc1ncnc2sc(C)c(C)c12)c1ccccn1 do in these assays?
HGIII-sPLA2 inh: inactive; AI-2 QS modul: -88; Rin1-Abl PPI inh: inactive

What do the screens show for `COC(=O)C(=O)/C=C(\O)c1ccc(C)cc1`?
HGIII-sPLA2 inh: 27; AI-2 QS modul: inactive; ARNT-TACC3 inh: inactive; Rin1-Abl PPI inh: inactive

What do the screens show for `O=C(NCc1cccnc1)C(=O)NCC(c1ccco1)N1CCN(c2ccccc2F)CC1` (stereo not drawn)?
HGIII-sPLA2 inh: inactive; AI-2 QS modul: inactive; ARNT-TACC3 inh: inactive; Rin1-Abl PPI inh: inactive

Results for COC(=O)CCC(=O)OC1(C)C(=O)C=C2C=C(C3CC3)N(CCc3ccccn3)C=C2C1=O (stereo not drawn) ?
HGIII-sPLA2 inh: inactive; AI-2 QS modul: inactive; ARNT-TACC3 inh: 11; Rin1-Abl PPI inh: inactive

How did CCn1nc(C)cc1-c1nnc(Sc2ncc([N+](=O)[O-])s2)n1C do in these assays?
HGIII-sPLA2 inh: inactive; AI-2 QS modul: -238; ARNT-TACC3 inh: inactive; Rin1-Abl PPI inh: inactive

Results for Cc1nc2c(=O)[nH]c(=S)[nH]c2[nH]c1=O ?
HGIII-sPLA2 inh: inactive; ARNT-TACC3 inh: 35; Rin1-Abl PPI inh: inactive

Results for COc1ccc(/C=N/Nc2nc(C(=O)O)cs2)cc1 ?
HGIII-sPLA2 inh: inactive; AI-2 QS modul: inactive; ARNT-TACC3 inh: 45; Rin1-Abl PPI inh: inactive

Results for C[C@H](CO)N1C[C@H](C)[C@@H](CN(C)Cc2ccc(Cl)c(Cl)c2)Oc2c(NC(=O)c3ccc(-c4nccs4)cc3)cccc2C1=O ?
ARNT-TACC3 inh: inactive

Results for O=[N+]([O-])c1ccc(O)c(/C=N/Nc2nn[nH]n2)c1 ?
HGIII-sPLA2 inh: inactive; AI-2 QS modul: inactive; ARNT-TACC3 inh: 67; Rin1-Abl PPI inh: inactive

How did C[C@H](CO)N1C[C@H](C)[C@@H](CN(C)C(=O)Nc2ccc(F)cc2)OCCCC[C@H](C)Oc2ccc(NC(=O)Nc3ccc4c(c3)OCO4)cc2C1=O do in these assays?
ARNT-TACC3 inh: inactive

What do the screens show for `Cc1noc(C)c1NC(=O)Nc1ccc2c(c1)C(=O)N([C@@H](C)CO)C[C@H](C)[C@@H](CN(C)C(=O)NC(C)C)O2`?
ARNT-TACC3 inh: inactive

Results for COc1ccc(CC(=O)Nc2ccc(S(=O)(=O)NC(C)C)cc2)cc1 ?
HGIII-sPLA2 inh: inactive; AI-2 QS modul: inactive; ARNT-TACC3 inh: inactive; Rin1-Abl PPI inh: inactive

How did COc1cc2nc(=S)n(CCCN3CCOCC3)c(N)c2cc1OC do in these assays?
ARNT-TACC3 inh: 56; Rin1-Abl PPI inh: inactive

What do the screens show for `O=C(O)CCN1C(=O)/C(=C\c2ccc(-c3nc4ccccc4s3)o2)SC1=S`?
AI-2 QS modul: inactive; ARNT-TACC3 inh: 67; Rin1-Abl PPI inh: inactive

What do the screens show for `O=C(/C(=N/N=C/c1ccc(O)c(O)c1O)c1ccccc1)c1ccccc1`?
HGIII-sPLA2 inh: inactive; AI-2 QS modul: inactive; ARNT-TACC3 inh: inactive; Rin1-Abl PPI inh: 12

What do the screens show for `C[C@H]1CN([C@@H](C)CO)C(=O)Cc2cc(N(C)C)ccc2O[C@@H]1CN(C)Cc1ccc(Oc2ccccc2)cc1`?
ARNT-TACC3 inh: inactive

What do the screens show for `C[C@@H]1CN([C@H](C)CO)C(=O)c2cc(NC(=O)CCC(F)(F)F)ccc2O[C@@H]1CN(C)CC1CCCCC1`?
ARNT-TACC3 inh: inactive

How did O=C(Nc1nc(-c2ccccn2)cs1)c1cccc(-n2cnnn2)c1 do in these assays?
HGIII-sPLA2 inh: inactive; AI-2 QS modul: inactive; ARNT-TACC3 inh: 70.5; Rin1-Abl PPI inh: inactive

What do the screens show for `COCCNc1nc(=S)[nH]c2cc(OC)c(OC)cc12`?
HGIII-sPLA2 inh: inactive; AI-2 QS modul: inactive; ARNT-TACC3 inh: 59; Rin1-Abl PPI inh: inactive

Screening data (PubChem)
